MEKK2wt PB1 HTS: modulators of MEK5 binding to wildtype MEKK2, primary screen, biochemical, multiplex bead flow cytometry, Alexa488-MEK5. binding response (% of control), % at 10 µM. Alexa488-MEK5 binding to MEKK2 WT; actives lie on both sides. 290,000 tested, 1.1% active; in the data active = binding response below about 67% or above about 130%
GRK2 inh: compounds blocking aptamer binding on GRK2 – biochemical, human GRK2, bead flow cytometry, HTS, primary screen; FAM-aptamer displacement from GRK2; inhibition of aptamer binding, % at 10 µM; 330,000 tested, 0.59% active; AID 488847, 2010;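 active = inhibition of aptamer binding above 40%, roughly 3 SD of noise, on plates passing a quality check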;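 also: median bead fluorescence of bound FAM aptamer so fluorescent compounds give negative values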
MEKK3 PB1 HTS: modulators of MEKK3-MEK5 PB1 binding, primary screen, biochemical, wildtype MEKK3, multiplex bead flow cytometry, Alexa488-MEK5 | binding response (% of control), % at 10 µM | Mitogen-activated protein kinase kinase kinase 3 (Homo sapiens), Q99759 | 290,000 tested, 1.4% active | AID 1529, 2009 | bead-based flow cytometry, Alexa488-MEK5 binding to MEKK3; actives lie on both sides; 0 = blocked by unlabeled MEK5, 100 = vehicle;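 active = binding response more than 3 SD above or below the average of its plate-row segment, actives on both sides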;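 also: Alexa488 bead fluorescence after subtracting the streptavidin-only scavenger bead signal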
B2AR ag: beta2AR agonists driving receptor internalization, primary screen, cell-based, FAP fluorogen, flow cytometry | 340,000 tested, 0.43% active | Beta-2 adrenergic receptor (Homo sapiens), P07550 | Am2.2-beta2AR cells | response, % (concentration not given with the values);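 active = response above a set limit, near 3 SD of response in nonfluorescent compounds, cut at about 42% in these data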
MEKK2 mut-MEK5: MEK5 binding signal on mutant MEKK2 PB1, primary screen, biochemical, multiplex bead flow cytometry, Alexa488-MEK5; percent response, % at 10 µM; Alexa488-MEK5 binding to MEKK2 mutant; AID 1530, 2009; 290,000 tested, 0.35% active; in the data active = percent response above about 24%, passing the limit was not always enough
Beta2AR ag CP1: beta2AR agonists via receptor internalization, confirmation, cell-based, FAP fluorogen, flow cytometry, single point, cherry pick 1; shares compounds with B2AR ag; Am2.2-beta2AR cells, FAP surface receptor; hits give low values; percent response (surface receptor), % at 10 µM; 1,100 tested, 25% active; AID 540358, 2011;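 active = surface receptor percent response at or below 58%, roughly 3 SD from nonfluorescent compounds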
B2AR FAP counter: fluorescence artifact in beta-2AR agonist FAP counterscreen; shares compounds with B2AR ag; 1,100 tested, under 10 active; calls only at 10 µM; Am2.2 cells, FAP fluorogen flow cytometry; hits give low values;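 active = percent response below a set limit in fluorescence channel 1 and below 50% in channel 8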
* hit, by the source's call; i = inactive; nt = no result shown. Shown are actives, neighbours in structure and some others; about 2.9% of the full set was active somewhere.

SMILES | MEKK2wt PB1 HTS | GRK2 inh | MEKK3 PB1 HTS | B2AR ag | MEKK2 mut-MEK5 | Beta2AR ag CP1 | B2AR FAP counter
Cc1ccccc1C(=O)NC1CCN(CC(=O)Nc2ccc3c(c2)OCCO3)CC1 | 89.0 | 0.0 | 88.0 | -4.3 | -14.0 | nt | nt
Cc1cc(C)cc(N2C(=O)CC(Sc3nnnn3-c3ccccc3)C2=O)c1 (configuration not stated) | 102.0 | 0.0 | 104.0 | 50.5* | 5.0 | 113.8 | i
Cc1ccc(C)c(NC(=S)c2ccccn2)c1 | 105.0 | 2.0 | 101.0 | -1.6 | 3.0 | 114.0 | i
COc1ccc(OC)c(C(=O)NC(CC(N)=O)c2ccc(N3CCC(Cc4ccccc4)CC3)c([N+](=O)[O-])c2)c1 (configuration not stated) | 93.0 | 0.0 | 104.0 | 0.3 | -3.0 | nt | nt
CCOc1ccc(NC(=O)COc2ccc(S(=O)(=O)N3CCOCC3)cc2)cc1 | nt | 2.0 | nt | -3.5 | nt | 50.9* | i
CCCNC(C)C(=O)Nc1ccccc1C (configuration not stated) | 64.0 | 0.0 | 62.0 | -2.9 | 3.0 | 114.5 | i
CNC(=O)c1c(O)c2cccc3c2n(c1=O)CCC3 | 106.0 | 5.0 | 107.0 | 1.6 | 13.0 | nt | nt
CC1CCN(CCCNC(=O)c2ccc(CS(=O)(=O)Cc3ccccc3F)o2)CC1 | 104.0 | nt | 107.0 | -1.0 | 11.0 | nt | nt
O=C(CN1CCCCCC1)Nc1ccc(Cl)cn1 | 92.0 | 1.0 | 94.0 | 4.5 | -15.0 | nt | nt
O=C(NCCC1=CCCCC1)C1CCN(S(=O)(=O)N2CCCC2)CC1 | 104.0 | 0.0 | 105.0 | -8.2 | 1.0 | nt | nt
C/C=C(/C)C(=O)Nc1cccc(C2=NOC3(C2)C[C@H](C(N)=O)N(C(=O)c2ccc(Cl)cc2)C3)c1 (some centres not stated) | 95.0 | 2.0 | 92.0 | -13.4 | 2.0 | nt | nt
Cc1ccc(C(=O)c2cc([N+](=O)[O-])ccc2N2CCCCC2)c(C)c1 | 100.0 | 2.0 | 112.0 | 60.9* | -1.0 | 41.0* | i
O=C(c1nn(-c2ccccc2)c(=O)c2ccccc12)N1CCN(c2ncccn2)CC1 | 94.0 | 0.0 | 103.0 | -28.1 | -5.0 | nt | nt
CC(C)c1nc2oc3c(NCCO)ncnc3c2c2c1COC(C)(C)C2 | 99.0 | 3.0 | 98.0 | 4.8 | -2.0 | 113.7 | i
c1ccc(CSc2nc3ncccn3n2)cc1 | nt | 3.0 | nt | -5.2 | nt | nt | nt
Cc1ccc(NC(=O)CSc2ccc3nnc(CCNC(=O)c4ccccc4)n3n2)c(C)c1 | 97.0 | 0.0 | 99.0 | 62.1* | 11.0 | 111.0 | i
COc1cccc(CNCC(=O)NC(=O)NC2CCCC2)c1 | nt | 6.0 | nt | -2.6 | nt | nt | nt
Clc1cccc(-c2nnc(SCc3nc4ccccc4[nH]3)n2Cc2ccco2)c1 | 89.0 | 0.0 | 93.0 | 54.5* | -6.0 | 56.4* | i
CC(OC(=O)CN1C(=O)NC2(CCCC2)C1=O)C(=O)Nc1cccc(Cl)c1 (configuration not stated) | 102.0 | 0.0 | 99.0 | 2.0 | 4.0 | nt | nt
O=[N+]([O-])c1cc(S(=O)(=O)C(F)(F)F)ccc1Sc1nc2ccccc2s1 | 99.0 | 1.0 | 98.0 | 45.4* | 2.0 | 73.2 | i
O=C(Cc1ccc(F)cc1)Nc1nc(-c2ccc(F)c(F)c2)cs1 | 108.0 | 0.0 | 109.0 | 14.7 | 3.0 | nt | nt
CN(C(=O)c1ccc(NC(=O)Cc2cccc(NC(=O)C3CCN(C(=O)C4CCC4)CC3)c2)cc1)C1CCCC1 | nt | 2.0 | nt | 5.3 | nt | 119.1 | i
CC1(C)Cc2c(c(-c3ccco3)nc3sc4c(NCCO)ncnc4c23)CO1 | 102.0 | 0.0 | 105.0 | 100.5* | -53.0 | 16.4* | i
CC(C)CCNC(=O)NC(=O)CSc1nnc2ccccn12 | 114.0 | 2.0 | 110.0 | 1.7 | 8.0 | nt | nt
CC(C)Cc1nc2sc3c(NCc4ccco4)ncnc3c2c2c1COC(C)(C)C2 | 95.0 | 0.0 | 97.0 | 65.1* | 2.0 | 27.6* | i
Cc1cccc(NC(=O)C(Cc2ccccc2)n2cccc2)c1 (configuration not stated) | 92.0 | 2.0 | 95.0 | 8.8 | -3.0 | nt | nt

Source: PubChem BioAssay
